{"source": "ChEMBL document CHEMBL1156829", "note": "“And” between values parts separate entries of the source, which are not always exact repeats. Equal values may be shown once. Whole data set: some 5,400 compounds, median “IFI” near 2, cut for the highest 2% near 22. This excerpt belongs to a sample that is enriched for the highest values.", "data": [{"test": "NOVARTIS: Inhibition Frequency Index (IFI) - the number of HTS assays where a compound showed > 50% inhibition/induction, expressed as a percentage of the number of assays in which the compound was tested.", "assay_type": "functional", "values": [{"smiles": "CC(=O)N(C1=C(N(C)C)C(=O)c2ccccc2C1=O)c1ccc(F)cc1", "IFI": "31.1%"}, {"smiles": "CC(C)CN(C(C(=O)NC(CN1CCCC1)c1ccccc1)c1ccccc1)S(=O)(=O)c1ccccn1", "note": "(centres undefined)", "IFI": "1.96%"}, {"smiles": "N=c1c2ccccc2nnn1-c1ccc(C(F)(F)F)cc1", "IFI": "2.53%"}, {"smiles": "Cc1ccc2ncnc(Nc3cccc(C(F)(F)F)c3)c2c1", "IFI": "4.41%"}, {"smiles": "O=c1cc(NC2CCN(CCCc3ccccc3)CC2)c2cc(Cl)ccc2o1", "IFI": "0%"}, {"smiles": "COc1ccc(-c2c[n+](CC(=O)O[C@H]3C[C@H](C)CC[C@@H]3C(C)C)c3n2CCCCC3)cc1", "IFI": "21.9%"}, {"smiles": "CN[C@H]1C[C@@H]2O[C@](C)([C@H]1O)n1c3ccccc3c3c4c(c5c6ccccc6n2c5c31)C(=O)NC4", "IFI": "46.2%"}, {"smiles": "CC1CNC2C(C)C3C(CC4C5CCC6CC(N)CCC6(C)C5CCC43C)OC2(O)C1", "note": "(centres undefined)", "IFI": "5.26%"}, {"smiles": "CN1/C(=C\\C=C\\C2=[N+](C)c3ccc4ccccc4c3C2(C)C)C(C)(C)c2ccccc21", "IFI": "23.1%"}, {"smiles": "O=C1C(N2CCCCC2)=C(N2CCCCC2)C(=O)c2ccccc21", "IFI": "0%"}, {"smiles": "O=C(NN=Cc1ccc(O)cc1O)c1ccncc1", "IFI": "2.73%"}, {"smiles": "CCCCc1c(C)nc2c(OC)cccc2c1O", "IFI": "0%"}, {"smiles": "CC(C)(C)NC(=O)C(c1cccs1)N(CCCN1CCOCC1)C(=O)c1ccc(-c2ccccc2)[nH]1", "note": "(centres undefined)", "IFI": "3.26%"}, {"smiles": "Clc1ccccc1Nc1nc2nonc2nc1Nc1cccc(Br)c1", "IFI": "15.4%"}, {"smiles": "Cc1ccc(S(=O)(=O)Oc2ccc(C=NN=C(N)N)cc2)cc1", "IFI": "0%"}, {"smiles": "CCN1/C(=C/c2sc3ccc(-c4ccccc4)cc3[n+]2CCO)C=Cc2ccccc21", "IFI": "7.14%"}, {"smiles": "CC[n+]1ccccc1C=Cc1ccc(N(C)C)cc1", "IFI": "6.57% and 5.88%"}, {"smiles": "CC(=O)N(C1=C(N2CCOCC2)C(=O)c2ccccc2C1=O)c1cccc(Cl)c1", "IFI": "0%"}, {"smiles": "O=C(c1cccc([N+](=O)[O-])c1)c1ccc(Cl)c(Cl)c1", "IFI": "0%"}, {"smiles": "O=C1C(Sc2nnc[nH]2)=CC(=NS(=O)(=O)c2cccs2)c2ccccc21", "IFI": "25%"}, {"smiles": "O=C1C(=Nc2cccc(C(F)(F)F)c2)c2ccccc2N1CN1CCc2ccccc2C1", "IFI": "0%"}, {"smiles": "Cc1nc2ccc(Cl)cc2c(O)c1I", "IFI": "0.752%"}, {"smiles": "COc1ccc(C(=O)C[N+]2=C(C)c3ccc(C)n3CC2)cc1", "IFI": "0%"}, {"smiles": "Cc1cc(C)c2cc(CN(CCN(C)C)C(=S)NCCCN(C)C)c(=O)[nH]c2c1", "IFI": "3.12%"}, {"smiles": "CCC(=O)CC(O)C[C@@H](C)C[C@H](NC(=O)[C@@H]1C[C@H](C)CN1C(=O)/C=C/[C@@H](C)CC)C(=O)N[C@H](C(=O)NC(C)(C)C(=O)N[C@@H](CC(C)C)C(=O)N[C@@H](CC(C)C)C(=O)NC(C)(C)C(=O)NC(C)(C)C(=O)NCCC(=O)N[C@@H](C)CN(C)C)[C@H](O)C(C)C", "note": "(some centres undefined)", "IFI": "12.1%"}, {"smiles": "O=C(Nc1nc(-c2ccccc2)cs1)c1ccccc1O", "IFI": "9.79%"}, {"smiles": "Nc1ccc(-c2cc(N)n(-c3ccc(Oc4ccccc4)c(S(=O)(=O)O)c3)n2)cc1", "IFI": "1.83%"}, {"smiles": "COc1ccc2nc(-c3ccccc3)cc(NCCN(C)C)c2c1", "IFI": "3.51%"}, {"smiles": "O=C(CSc1oc(-c2ccc(Cl)cc2)nc1[P+](c1ccccc1)(c1ccccc1)c1ccccc1)c1ccccc1", "IFI": "21.4%"}, {"smiles": "Oc1ccc(-c2cncc(NCc3ccccc3)n2)cc1", "IFI": "0%"}, {"smiles": "Cc1c(-c2ccccc2)c2ccccc2n1CCc1ccc(C)[n+](C)c1", "IFI": "1.22%"}, {"smiles": "CCN1/C(=C/c2ccc3ccccc3[n+]2CC)C=Cc2ccccc21", "IFI": "22.7%"}, {"smiles": "COc1ccc2c(c1)c(C)cc[n+]2Cc1ccccc1", "IFI": "6.3%"}, {"smiles": "O=C(NN=CC(Br)=Cc1ccccc1)c1ccc(F)cc1", "IFI": "0%"}, {"smiles": "CCN1/C(=C\\C=C\\C2=[N+](C)c3ccccc3C2(C)C)N(c2ccccc2)c2ccccc21", "IFI": "28.6%"}, {"smiles": "CC(C)CNCc1cc(-c2ccc(F)cc2)ccc1O", "IFI": "0.98%"}, {"smiles": "CCCCNC(=O)c1nn(-c2ccc(OC)cc2)c(=O)c2ccccc12", "IFI": "2.35%"}, {"smiles": "Cc1ccc(C(=O)C(C)[n+]2ccc(N(C)C)cc2)cc1", "note": "(centres undefined)", "IFI": "0%"}, {"smiles": "c1ccc(CSc2nc3ccncc3[nH]2)cc1", "IFI": "0%"}, {"smiles": "CCCCNC(=O)NC(Cc1c[nH]c2ccccc12)C(=O)NC1CCCCC1", "note": "(centres undefined)", "IFI": "4.21%"}, {"smiles": "COc1cc(C(=O)NCCc2ccccn2)ccc1OC1CCN(CC(c2ccccc2)c2ccccc2)CC1", "IFI": "1.37%"}, {"smiles": "Brc1ccc(C=NNc2nc3ccccc3[nH]2)cc1", "IFI": "9.02%"}, {"smiles": "COc1cc2nc(N3CCN(c4nc(N)c5cc(OC)c(OC)cc5n4)CC3)nc(N)c2cc1OC", "IFI": "23.1%"}, {"smiles": "CNC1=C(N(Cc2ccc(Cl)c(Cl)c2)C(C)=O)C(=O)c2ccccc2C1=O", "IFI": "14.3%"}, {"smiles": "CN(C)CCNc1ncc(C(=O)NCc2ccccc2)c(NCCc2ccccc2)n1", "IFI": "1.92%"}, {"smiles": "Brc1ccc(-c2n(Cc3ccccc3)c3ccccc3[n+]2Cc2ccccc2)o1", "IFI": "15.4%"}, {"smiles": "Cc1oc2c(cc(NS(=O)(=O)c3ccc(F)cc3)c3ccccc32)c1C(=O)OCc1ccccc1", "IFI": "0%"}, {"smiles": "COc1ccc2c(c1)C(C)=CC(C)(C)N2C(=O)CSc1nnc(-c2ccc(C)cc2)o1", "IFI": "0%"}, {"smiles": "CC[n+]1c(/C=C/C=C2\\N(C)c3ccccc3C2(C)C)n(-c2ccccc2)c2ccc(Cl)cc21", "IFI": "21.4%"}, {"smiles": "COc1ccc([N+](=O)[O-])cc1NC(=O)C(C)Nc1ccc(N(C)C)cc1", "note": "(centres undefined)", "IFI": "6.25%"}, {"smiles": "CCOC(=O)c1ccc(NCc2c(C)[nH]c(C(=O)OCC)c2C)cc1", "IFI": "0%"}, {"smiles": "COc1cccc2c1C(=O)c1c(O)c3c(c(O)c1C2=O)C[C@@](O)(C(=O)CO)C[C@@H]3O[C@@H]1C[C@H](N)[C@H](O)[C@H](C)O1", "IFI": "25.6%"}, {"smiles": "OC1=C2C(=Nc3ccccc3SC2c2ccccc2)c2ccccc21", "note": "(centres undefined)", "IFI": "2.25%"}, {"smiles": "CCS/C(Cl)=C(/NC(=O)c1ccccc1)[P+](c1ccccc1)(c1ccccc1)c1ccccc1", "IFI": "3.57%"}, {"smiles": "CC[n+]1c(/C=C/C=C2\\N(C)c3ccccc3C2(C)C)n(CCCOC(C)=O)c2ccccc21", "IFI": "14.3%"}, {"smiles": "CC(=O)N(C)C1=C(N2CCOCC2)C(=O)c2ccccc2C1=O", "IFI": "22.1%"}, {"smiles": "Cc1c(Cl)cccc1NC(=S)N(CCCN(C)c1ccccc1)Cc1cccn1Cc1ccc(Cl)cc1", "IFI": "6.45%"}, {"smiles": "C1=C(c2ccc(CN3CCCCC3)cc2)N2CCN=C2c2ccccc21", "IFI": "2.98%"}, {"smiles": "CN(C)c1ccc(C(=C2C=CC(=[N+](C)C)C=C2)c2ccc(N(C)C)cc2)cc1", "IFI": "25.7%"}, {"smiles": "CCN1C=C(c2ccc(C)cc2)S/C1=C\\c1sc2ccccc2[n+]1C", "IFI": "14.7%"}, {"smiles": "CCC1=[N+](C)c2cccc3cccc(c23)N1C", "IFI": "3.12%"}, {"smiles": "CCOC(=O)c1c(C)oc2c1C(=O)c1ccccc1C2=O", "IFI": "3.17%"}, {"smiles": "Cc1ccc(NC(=O)C2CSC(c3cccc(F)c3)N2C(=O)c2ccc(C(C)(C)C)cc2)cc1C", "note": "(centres undefined)", "IFI": "4.25%"}, {"smiles": "O=C(NC(=C(Cl)Cl)[P+](c1ccccc1)(c1ccccc1)c1ccccc1)c1ccc(F)cc1", "IFI": "27.3%"}, {"smiles": "S=C(NN=Cc1ccccn1)NC1CC2CC1C1C=CCC21", "note": "(centres undefined)", "IFI": "32.5%"}, {"smiles": "CCCc1c(C)nc2ccc(Br)cc2c1O", "IFI": "3.03%"}, {"smiles": "Cc1oc2c(c1C(=O)NCCCn1ccnc1)C(=O)c1ccccc1C2=O", "IFI": "24.3%"}, {"smiles": "COc1ccc(S(=O)(=O)N=C2C=C(Nc3ccccc3)C(=O)c3ccccc32)cc1", "IFI": "0%"}, {"smiles": "CCOc1ccc(C(=O)C(CCC(C[N+]2(C)CCCCCC2)C(=O)c2ccc(OCC)cc2)C[N+]2(C)CCCCCC2)cc1", "note": "(centres undefined)", "IFI": "0%"}, {"smiles": "CC(C)NC(=O)c1ccc2c(c1)N=C(c1ccccc1)N(C1CC1)C2", "IFI": "2.47%"}, {"smiles": "COc1ccc2nc3cc(Cl)ccc3c(NCCN(CCN)CCN)c2c1", "IFI": "14.5%"}, {"smiles": "CC(C(=O)NCCCN)N(Cc1ccccc1)S(C)(=O)=O", "note": "(centres undefined)", "IFI": "3.92%"}, {"smiles": "O=C(Cc1cccs1)N1CCN(c2ccccn2)CC1", "IFI": "2.35%"}, {"smiles": "CC1C/C(=C/c2ccncc2)C(=O)/C(=C/c2ccncc2)C1", "note": "(centres undefined)", "IFI": "33.3%"}, {"smiles": "CCC(/C=C1\\Sc2ccc(OC)cc2N1CCCS(=O)(=O)O)=C\\c1sc2ccc(OC)cc2[n+]1CCCS(=O)(=O)O", "IFI": "22.7%"}, {"smiles": "COc1ccc(C[C@H](N)C(=O)N[C@H]2[C@@H](O)[C@H](n3cnc4c(N(C)C)ncnc43)O[C@@H]2CO)cc1", "IFI": "30.8%"}, {"smiles": "CCCC[n+]1c(C=C2C=Cc3ccccc3N2CC)sc2ccccc21", "IFI": "11.1%"}, {"smiles": "CC(=O)N(C1=C(N(C)C)C(=O)c2ccccc2C1=O)c1cc(C)cc(C)c1", "IFI": "15.4%"}, {"smiles": "O=C1c2ccccc2-[n+]2ccc3c([nH]c4ccccc43)c21", "IFI": "41.2%"}, {"smiles": "CC[n+]1c(C=C2Sc3ccccc3N2CCO)sc2ccccc21", "IFI": "4.69%"}, {"smiles": "CCCCCc1ccc(OCCOCC[n+]2ccccc2)c(CCCCC)c1", "IFI": "4.54%"}, {"smiles": "COc1cccc2c1C(=O)c1c(O)c3c(c(O)c1C2=O)C[C@](O)(C(C)=O)C[C@@H]3O[C@H]1C[C@@H](N)[C@H](O)[C@H](C)O1", "IFI": "19.7%"}, {"smiles": "CCOc1cc(-c2nnc3[nH]c(=O)n(C)c(=O)c3n2)ccc1OC(C)C", "IFI": "4.44%"}, {"smiles": "C=CCN1C=CC(=Cc2sc3ccccc3[n+]2C)c2ccccc21", "IFI": "17.6%"}, {"smiles": "OC(Cn1nnc2ccccc21)Cn1c2ccc(Br)cc2c2cc(Br)ccc21", "note": "(centres undefined)", "IFI": "2.01%"}, {"smiles": "Cc1ccc(S(=O)(=O)N=C2C=C(Sc3nnc[nH]3)C(=O)c3ccccc32)cc1", "IFI": "25%"}, {"smiles": "C[n+]1c(C=CNc2ccccc2)n(-c2ccccc2)c2ccc(Cl)cc21", "IFI": "12.5%"}, {"smiles": "CCC(C)(C)c1ccc(Oc2ccc(NC(=O)c3ccc([N+](=O)[O-])o3)cc2)cc1", "IFI": "15.2%"}, {"smiles": "COc1cccc(CNc2ncnc3sc(C(=O)NCC4COCCO4)c(C)c23)c1OC", "note": "(centres undefined)", "IFI": "1%"}]}]}
